# Test results reported in the supplement of paper PMC10338343.
# ± gives the standard deviation.
# Tested on: MILI (PIWIL2) piRISC loaded with piRNA #1 (26 nt)
# Assay: pre-steady-state target cleavage rate (min^-1); guide: piRNA #1 5'p-UGAGGUAGUAGGUUGUAUAGUAUCCA; MIWI and MILI are mouse PIWI proteins and EfPiwi is from a freshwater sponge; tags in brackets are library labels; higher = faster piRNA-guided slicing of the target
# Conditions: auxiliary factor: 500 nM mouse GTSF1
# Protocol: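 Cleave-'n-Seq: a library of target RNAs (target site embedded in constant flanks, ACAGCATTCCGCGTTAGTGATATCCG... 5' flank; DNA-blocked outside the site) at 0.1 nM was incubated with 1 nM active mouse MILI or MIWI piRISC (synthetic 5'-monophosphorylated piRNA guide) with or without 500 nM mouse GTSF1 at 33 °C for 1 min to 16 h. Uncleaved targets were sequenced and normalised to non-target controls, and the pooled three trials were fitted to a burst-and-steady-state model to give the pre-steady-state cleavage rate (min^-1; k3 is constrained to at most 1e-4). Sequence is the target site only; target names encode pairing extent (gX:gY) and contiguous / 1-mismatch / 2-mismatch / bulge geometry. Fits with R² ≤ 0 are excluded.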
row,Sequence,pre-steady-state target cleavage rate
1,GGAGACCUAUGAUAUGUUCCUACUACCCCA,< 0.0001
2,GGAGACCUAUCAAUACAACCUACUUCCUCA,0.0355 ± 0.0087
3,GGAGAGGAUACUUUACAACCUACUACGUCA,0.0429 ± 0.0069
4,GGAGUGGAUUCUAUACAACCUACUUCCUCA,0.00383 ± 0.0021
5,GGAGACCUUACUAUACAACCUACUUCCUCA,0.0805 ± 0.016
6,GGAGUGGAUACAAUACAAGCUACUACCUCA,0.213 ± 0.015
7,GGAGUGGAUAGUAUACAACCUACUUCCUCA,0.0138 ± 0.0048
8,GGAGUGGAUACUAUACAUCCUAGUACCUCA,0.103 ± 0.019
9,GGAGUCGAUACUAUACAAGCUACUACCUCA,0.142 ± 0.011
10,GGAGUGGAUACUAUACACCCUACUACCUCA,0.0921 ± 0.0066
11,GGAGUGGAUUCUAUACAAGCUACUACCUCA,0.228 ± 0.013
12,GGAGACCUAUGAUAUCUAACCUACUACCUCA,0.00471 ± 0.0023
13,GGAGACCAUACUAUACAACGUACUACGUCA,0.0148 ± 0.0053
14,GGAGACCUAUGAUAACAACCUACUCACCUCA,0.00465 ± 0.0027
15,GGAGACCUAUGAUUACAAGCUACUACCUGA,0.0183 ± 0.0056
16,GGAGACCAUACAAUACAACCUACUAGCUCA,0.181 ± 0.029
17,GGAGACCUAACUAUACAACCUAAUACCUCA,0.0504 ± 0.013
18,GGAGACCUAACUAUACUACCUAGUACCUCA,0.0154 ± 0.0058
19,GGAGACCAAACUAUACAACCUAGUACCUCA,0.0169 ± 0.0096
20,GGAGACCUUACUAUUGAACCUACUACCUCA,0.137 ± 0.013

row,Sequence,pre-steady-state target cleavage rate
1,GGAGUGGAUACAAUACAACCUACUACCACA,0.111 ± 0.0093
2,GGAGACGUAACUAUACAACCUACUACCUCA,0.166 ± 0.018
3,GGAGUGGAUACUAUAGAACCUACUACCUCA,0.178 ± 0.0098
4,GGAGACCUAACUAUACAACCUACAUACCUCA,0.0941 ± 0.018
5,GGAGUGGAUACAAUACUACCUACUACCUCA,0.16 ± 0.013
6,GGAGUGGAUACUAUUGAACCUACUACCUCA,0.0784 ± 0.0078
7,GGAGAGGAUACUAUACAACCUACUUCCUCA,0.0124 ± 0.0047
8,GGAGUGGAUACUAUAUAACCUACUACCUCA,0.191 ± 0.0088
9,GGAGACGUUACUAUACAACCUACUACCUCA,0.186 ± 0.014
10,GGAGUGGAUACUAUACAACGUACUUCCUCA,0.0153 ± 0.0037
11,GGAGACCUAACUAUACAACCUACAACCACA,0.0203 ± 0.012
12,GGAGACCUUACUAAAGAACCUACUACCUCA,0.105 ± 0.011
13,GGAGACCUAACUAUACAACCUACUUCCACA,0.0458 ± 0.022
14,GGAGACCAUACUAAACAACCUACUACCUGA,0.13 ± 0.018
15,GGAGACCUAUGAUAACAACCUACUACCUCC [g2:g16:cont:t1C],0.00493 ± 0.0021
16,GGAGACCUUUCUAAACAACCUACUACCUCA,0.0629 ± 0.012
17,GGAGACCAUAGAAUACAACCUACUACCUCA,0.0281 ± 0.0057
18,GGAGUGGAUAGUAUACAACCUACUACCUGA,0.0603 ± 0.014
19,GGAGACCUAUGUAUACAACCUACUACCUCU [g2:g19:cont:t1U],0.0508 ± 0.0069
20,GGAGAGGAUACUAAUCAACCUACUACCUCA,0.148 ± 0.011
